Inconclusive results are not listed. The source made the active and inactive calls. Calls come from the whole dose curve; as a rule, active = well fitted cell-killing curve with a large enough effect in the repeat runs; inconclusive = weak or mixed curves, or effect the other way; inactive = flat fitted curve, though single readings scatter.
assay: qHTS assay to identify small molecule agonists of the constitutive androstane receptor (CAR) signaling pathway - cell viability counter screen (AID 1224836); details: HepG2-CYP2B6-hCAR viability, CellTiter-Fluor, 23 h, PK11195 added to every well; series mostly up to 92.4 µM; viability change, negative = cytotoxic: at the top concentration; note: nearly all actives have a fitted effect of over 45% in size
Text: U.S. Tox21 Program National Center for Advancing Translational Sciences [NCATS] NIH Chemical Genomics Center [NCGC] U.S. Environmental Protection Agency [EPA] National Institutes of Environmental Health Sciences [NIEHS] National Toxicology Program [NTP] U.S. Food and Drug Administration [FDA] Tox21 Assay Overview: The constitutive androstane receptor (CAR) is a nuclear receptor which regulates multiple drug metabolizing enzymes (DMEs) and transporters. Activating CAR will generally increase the transcription and subsequent translation of CYP2B6 and CYP3A4. These two DMEs represent about 50% of the drug metabolizing potential in the body. […] Recently, there have also been studies performed indicating CARs role in energy metabolism and cancer therapy. Therefore, inducing CARs activity could have a potential effect on diabetes and cancer. Identifying environmental toxins and compounds which modulate CAR, through the use of the Tox21 10K compound collection, will be an important step in determining the toxicity and potential therapeutic effects these factors will have on the human body. To differentiate true CAR agonists from cytotoxic substances, the assay is multiplexed with a cell viability assay.
Tox21 Assay Protocol Summary: A double-stable (hCAR and CYP2B6-2.2kb) transfected cell line, derived from human hepatoma (HepG2) cells, was utilized for the duration of the quantitative high-throughput screens. The HepG2-CYP2B6-hCAR cells were dispensed at 2500 cells/4 uL/well in 1536-well white solid bottom plates using a Multidrop Combi. After the assay plates were incubated at 37 C/5% CO2 for 4 hrs, 23 nL of compounds at 15 concentrations (from 5-48 columns) or positive control (from 1 to 4 columns) were transferred to the assay plates using a Pintool station. One uL of PK11195 (final concentration = 0.75 uM) was added, using a Flying Reagent Dispenser, inside each well. After a 23 hr incubation period at 37 C/5% CO2, 1 uL of CellTiter-Fluor reagent was added into each well of the assay plates using a Flying Reagent Dispenser. The fluorescence intensity in the plates was then measured using a ViewLux plate reader.
% is set by controls: 0 for no effect and ±100 for the full control effect; potency is the fitted concentration of half-maximal effect.

| Structure (SMILES) | viability change, negative = cytotoxic | Potency |
| --- | --- | --- |
| Oc1ccc2c(c1)OCO2 | -1.5% (inactive) |  |
| NC[C@H]1O[C@H](O[C@H]2[C@H](O)[C@@H](O[C@H]3O[C@H](CO)[C@@H](O)[C@H](N)[C@H]3O)[C@H](N)C[C@@H]2N)[C@H](O)[C@@H](O)[C@@H]1O | -3.02% [at 8.39 µM] (inactive) |  |
| O=C(O)C(c1ccc(Cl)cc1)c1ccc(Cl)cc1 | 2.5% (inactive) |  |
| CCOC(=O)[C@H](CCc1ccccc1)N[C@H]1CCc2ccccc2N(CC(=O)O)C1=O | -24.3% [at 42.5 µM] (inactive) |  |
| COC(=O)CSc1cc(N=c2sc(=O)n3n2CCCC3)c(F)cc1Cl | -9.13% (inactive) |  |
| CC(=O)c1ccc2c(c1)[C@H](NC(=O)c1ccc(F)cc1)[C@@H](O)C(C)(C)O2 | -20.3% (inactive) |  |
| CC(=O)/C=C/C1C(C)=CCCC1(C)C (stereo not given) | -11% (inactive) |  |
| C#CCOC(=O)[C@@H](C)Oc1ccc(Oc2ncc(Cl)cc2F)cc1 | 4.4% (inactive) |  |
| CC[C@H](C)[C@@H](C(=O)O)n1sc2ccccc2c1=O | 2.96% (inactive) |  |
| CN1CCN(C2=Nc3ccccc3Sc3ccc(Cl)cc32)CC1 | -1.64% [at 42.5 µM] (inactive) |  |
| COc1ccc2[nH]c(S(=O)Cc3ncc(C)c(OC)c3C)nc2n1 (stereo not given) | 6.29% [at 42.5 µM] (inactive) |  |
| Oc1ccc(C(O)CNCCCCCCNCC(O)c2ccc(O)c(O)c2)cc1O (stereo not given) | -14.2% [at 42.5 µM] (inactive) |  |
| CC(=O)NCCCS(=O)(=O)O | -0.53% [at 42.5 µM] (inactive) |  |
| OCCC1CCCCN1 (stereo not given) | 9.1% (inactive) |  |
| NCc1ccccc1 | 2.65% (inactive) |  |
| Cc1ccc(C(N)=O)cc1N | 0.825% (inactive) |  |
| CCN(CC)CCOC(=O)C1(c2ccccc2)CCCC1 | -2.23% [at 42.5 µM] (inactive) |  |
| CC(CN)CCCN (stereo not given) | 3.23% (inactive) |  |
| CN1CCC(OC(c2ccccc2)c2ccccc2)CC1 | -8.25% [at 42.5 µM] (inactive) |  |
| CCCCOC(O)CC (stereo not given) | -1.81% (inactive) |  |

| Structure (SMILES) | viability change, negative = cytotoxic | Potency |
| --- | --- | --- |
| CCOc1ccc(NC(=O)CC(C)=O)cc1 | 5.76% (inactive) |  |
| CN(C)CC/C=C1\c2ccccc2COc2ccccc21 | -20.1% [at 42.5 µM] (inactive) |  |
| Nc1ccc(C(=O)N2CC3CC(CN(Cc4ccccc4)C3)C2)cc1 | -1.71% [at 42.5 µM] (inactive) |  |
| CC(C)CCCC(C)CCO (stereo not given) | -3.4% (inactive) |  |
| CNS(=O)(=O)Cc1ccc2[nH]cc(CCN(C)C)c2c1 | 5.33% [at 42.5 µM] (inactive) |  |
| c1ccc(OCc2ccc(CCCN3CCOCC3)cc2)cc1 | -18.7% [at 42.5 µM] (inactive) |  |
| C=CC[N+]1([C@H]2C[C@H]3[C@@H]4CC[C@H]5C[C@H](OC(C)=O)[C@@H](N6CCCCC6)C[C@]5(C)[C@H]4CC[C@]3(C)[C@H]2OC(=O)CC)CCCCC1 | 0.71% [at 42.5 µM] (inactive) |  |
| CCOC(=O)C1=NN(c2ccccc2)C(=O)C1 | 2.95% (inactive) |  |
| O=C1c2cccc(O)c2C(=O)c2c(O)cc(CO)cc21 | -3.81% (inactive) |  |
| CCCC(=O)OCC | 0.467% (inactive) |  |
| CCCCCCCCCCCCCCC1CO1 (stereo not given) | 5.24% (inactive) |  |
| N[C@H]1C(O)O[C@H](CO)[C@H](O)[C@@H]1O (stereo not given in full) | 3.4% (inactive) |  |
| Cc1cc(NC(=O)C(=O)O)cc(C)c1Oc1ccc(O)c2c1CCC2 | -0.757% (inactive) |  |
| Cc1ccccn1 | -6% (inactive) |  |
| O=C(Cl)c1c(Cl)cccc1Cl | -0.0699% (inactive) |  |
| O=C(O)Cc1cc(I)c(Oc2ccc(O)c(I)c2)c(I)c1 | -3.45% (inactive) |  |
| CC(C)(C)C1CCCCC1O (stereo not given) | -19.6% (inactive) |  |
| O=[N+]([O-])c1cc[n+]([O-])cc1 |  | 30.6 µM (active) |
| O=CNc1ccccc1 | -1.38% (inactive) |  |
| Nc1nc(N)c(-c2ccccc2)s1 | 7.76% [at 42.5 µM] (inactive) |  |
